“And” between values parts separate entries of the source, which are not always exact repeats. Equal entries are not always repeated. Where two headings read alike, the source gives them in different places.
Columns and labels:
[1] = tested on: PRKCD; settings: concentration: 1 μM, replicates: in singlicate, n = 1
[2] = tested on: PRKCE; settings: concentration: 1 μM, replicates: in singlicate, n = 1
[3] = tested on: PRKCH; settings: concentration: 1 μM, replicates: in singlicate, n = 1
[4] = tested on: PRKCI; settings: concentration: 1 μM, replicates: in singlicate, n = 1
[5] = tested on: PRKCQ; settings: concentration: 1 μM, replicates: in singlicate; n = 1
[6] = tested on: PRKD1; settings: concentration: 1 μM, replicates: in singlicate, n = 1
[7] = tested on: PRKD2; settings: concentration: 1 μM, replicates: in singlicate, n = 1
[8] = tested on: PRKD3; settings: concentration: 1 μM, replicates: in singlicate, n = 1
[9] = tested on: PRKG1; settings: concentration: 1 μM, replicates: in singlicate, n = 1
[10] = tested on: PRKG2; settings: concentration: 1 μM, replicates: in singlicate, n = 1
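Note: KINOMEscan kinase panel screen.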

| SMILES | %Inh [1] [%] | %Inh [2] [%] | %Inh [3] [%] | %Inh [4] [%] | %Inh [5] [%] | %Inh [6] [%] | %Inh [7] [%] | %Inh [8] [%] | %Inh [9] [%] | %Inh [10] [%] | %Inh ([1]; 1 µM) | %Inh ([2]; 1 µM) | %Inh ([3]; 1 µM) | %Inh ([4]; 1 µM) | %Inh ([6]; 1 µM) | %Inh ([7]; 1 µM) | %Inh ([8]; 1 µM) | %Inh ([9]; 1 µM) | %Inh ([10]; 1 µM) |
| --- | --- | --- | --- | --- | --- | --- | --- | --- | --- | --- | --- | --- | --- | --- | --- | --- | --- | --- | --- |
| CNc1nccc(-c2c(-c3ccc(F)cc3)ncn2CCCN2CCOCC2)n1 [SB-222516] | 1 | 5 | 0 | 20 | 0 | 0 | 0 | 0 | 14 | 16 |  |  |  |  |  |  |  |  |  |
| O=C(Nc1n[nH]c2nc(-c3ccco3)c(Br)cc12)c1ccc(CN2CCCC2)cc1.O=C(O)[C@H](O)[C@@H](O)C(=O)O [SB-742352] | 0 | 2 | 17 | 0 | 0 | 0 | 30 | 0 | 0 | 0 |  |  |  |  |  |  |  |  |  |
| FC(F)(F)c1ccc(-c2nn3ncccc3c2-c2ccnc(Nc3cccc(C(F)(F)F)c3)n2)cc1 [GW828205] | 16 | 0 | 0 | 30 | 0 | 7 | 6 | 0 | 5 | 16 |  |  |  |  |  |  |  |  |  |
| NC(=O)c1sc(-n2cnc3ccccc32)cc1OCc1ccccc1F [GSK1024306] | 0 | 12 | 17 | 0 | 0 | 0 | 7 | 0 | 12 | 0 |  |  |  |  |  |  |  |  |  |
| CCCc1ccc(S(=O)(=O)NC2CCN(c3ccnc(Nc4ccc(OC)cc4)n3)C2)cc1 (stereo not drawn) [GSK1379737] | 0 | 9 | 0 | 11 | 0 | 0 | 3 | 9 | 0 | 0 |  |  |  |  |  |  |  |  |  |
| CC(C)(C)c1ccc(-n2cnc3c(N)ncnc32)cc1 [SKF-97263] | 6 | 13 | 29 | 1 | 15 | 0 | 0 | 55 | 11 | 0 |  |  |  |  |  |  |  |  |  |
| Cc1cccc(-c2nc(Nc3ccc4[nH]nnc4c3)c3ccccc3n2)n1 [GW867587] | 0 | 7 | 0 | 0 | 0 | 94.2 | 98.1 | 66 | 0 | 0 |  |  |  |  |  |  |  |  |  |
| Nc1n[nH]c2nnc(-c3ccccc3)cc12 [SB-517389] | 0 | 9 | 23 | 18 | 0 | 0 | 0 | 0 | 0 | 0 |  |  |  |  |  |  |  |  |  |
| Nc1nc(-c2ccc3c(N)n[nH]c3c2)cc(N2CCC[C@@H](C(=O)Nc3ccccc3)C2)n1.O=C(O)C(F)(F)F.O=C(O)C(F)(F)F [GSK2288359] | 0 | 0 | 0 | 12 | 7 | 0 | 1 | 5 | 13 | 29 |  |  |  |  |  |  |  |  |  |
| Clc1cccc(-c2nc(Nc3ccncc3)c3ccccc3n2)c1 [GW873004] | 24 | 16 | 50 | 17 | 0 | 47 | 45 | 44 | 16 | 7 |  |  |  |  |  |  |  |  |  |
| CN1c2ccc(-c3ccc(C(=O)NCCO)cc3)cc2-c2[nH]ncc2S1(=O)=O | 26 | 12 | 8 | 0 | 1 | 0 | 34 | 0 | 61 | 9 |  |  |  |  |  |  |  |  |  |
| COC(=O)c1c(-c2ccccc2)c2cc(Cl)ccc2c(=O)n1Cc1ccc(S(C)(=O)=O)cc1 | 0 | 0 | 0 | 8 | 19 | 33 | 0 | 0 | 0 | 12 |  |  |  |  |  |  |  |  |  |
| CC(C)N1CCC(n2cnc(-c3ccc(F)cc3)c2-c2ccnc(N)n2)CC1 [SB-223132] | 9 | 0 | 0 | 29 | 0 | 18 | 0 | 0 | 2 | 2 |  |  |  |  |  |  |  |  |  |
| CC(C)(C)OC(=O)NC1CCCN(c2cc(-c3ccc4c(N)n[nH]c4c3)nc(N)n2)C1 (stereo not drawn) [GSK2286096] | 0 | 12 | 0 | 0 | 0 | 0 | 15 | 0 | 0 | 70 |  |  |  |  |  |  |  |  |  |
| O=C(Nc1ccccc1)Nc1ccc(Oc2ccc3nccn3n2)cc1 | 10 | 0 | 0 | 19 | 0 | 24 | 6 | 0 | 13 | 0 |  |  |  |  |  |  |  |  |  |
| COc1ccc(Nc2nccc(N3CCC(NC(=O)Nc4ccc5c(c4)OCO5)C3)n2)cc1 (stereo not drawn) [GSK1379745] | 8 | 10 | 12 | 25 | 2 | 1 | 0 | 25 | 20 | 0 |  |  |  |  |  |  |  |  |  |
| COc1ccc(Nc2nccc(N3CCC(NC(=O)c4cccc(NC(C)=O)c4)C3)n2)cc1 (stereo not drawn) [GSK1379732] | 8 | 16 | 17 | 5 | 25 | 13 | 20 | 11 | 2 | 11 |  |  |  |  |  |  |  |  |  |
| Fc1cccc(COc2ccc(Nc3ncnc4nn5ccccc5c34)cc2Cl)c1 [GW689066] | 0 | 0 | 0 | 25 | 7 | 0 | 0 | 0 | 0 | 0 |  |  |  |  |  |  |  |  |  |
| Clc1cc(Nc2ncnc3cc[nH]c23)ccc1OCc1ccccn1 | 13 | 8 | 0 | 9 | 34 | 0 | 3 | 0 | 10 | 22 |  |  |  |  |  |  |  |  |  |
| Cl.Cl.c1ccc(-c2cc3ccncc3cc2OC2CCNCC2)cc1 [GSK1122999] | 33 | 82 | 86 | 21 | 21 | 15 | 7 | 0 | 0 | 0 |  |  |  |  |  |  |  |  |  |
| N#Cc1ccc(Oc2ccc(Nc3ncnc4cc[nH]c34)cc2Cl)cc1 | 0 | 0 | 22 | 12 | 19 | 0 | 10 | 0 | 0 | 30 |  |  |  |  |  |  |  |  |  |
| COc1ccc(-c2nc3n(c2-c2ccncc2)CCC3)cc1 [SKF-104493] |  |  |  |  | 0 |  |  |  |  |  | 0% and 8% | 45% and 8% | 6% and 7% | 0% and 50% | 0% and 3% | 2% and 16% | 0% and 27% | 32% and 7% | 1% and 18% |
| COC(=O)c1cccc(NC(=O)NCCNc2ccnc(Nc3ccc(F)cc3)n2)c1 [GSK1379883] | 0 | 6 | 34 | 24 | 0 | 21 | 35 | 0 | 7 | 0 |  |  |  |  |  |  |  |  |  |
| Fc1cccc(COc2ccc(Nc3ncnc4sc(-c5ccc[nH]5)cc34)cc2Cl)c1 [GW707818] | 0 | 14 | 100 | 9 | 0 | 26 | 54 | 0 | 0 | 10 |  |  |  |  |  |  |  |  |  |
| O=c1cc(N2CCOCC2)nc2n(Cc3cccc(Cl)c3)ccn12 [GSK2296823] | 0 | 8 | 0 | 22 | 0 | 0 | 0 | 15 | 0 | 0 |  |  |  |  |  |  |  |  |  |
| Cl.O=S(=O)(c1cccc(F)c1)c1ccc(Nc2ncnc3cc(Br)sc23)cc1Cl [GSK306886] | 0 | 45 | 0 | 0 | 0 | 7 | 13 | 4 | 0 | 23 |  |  |  |  |  |  |  |  |  |
| C[C@H]1CC[C@@H](C(=O)Nc2ccccc2)CN1c1cc(-c2ccc3c(N)n[nH]c3c2)nc(N)n1 [GSK2283293] | 0 | 0 | 24 | 24 | 4 | 0 | 4 | 0 | 0 | 4 |  |  |  |  |  |  |  |  |  |
| Cc1cc(N2CCC(NS(=O)(=O)c3ccc(F)cc3)CC2)nc(Nc2cccc(C#N)c2)n1.O=C(O)C(F)(F)F [GSK1653537] | 3 | 0 | 27 | 12 | 19 | 35 | 31 | 43 | 3 | 0 |  |  |  |  |  |  |  |  |  |
| O=C(Nc1ccccc1F)NC1CCN(c2ccnc(Nc3ccc(F)cc3)n2)C1 (stereo not drawn) [GSK1379722] | 0 | 13 | 30 | 10 | 23 | 0 | 0 | 0 | 0 | 0 |  |  |  |  |  |  |  |  |  |
| Nc1nc(-c2ccc3c(N)n[nH]c3c2)cc(N2CCCCC2)n1 [GSK2228768] | 0 | 0 | 0 | 6 | 17 | 0 | 4 | 6 | 0 | 8 |  |  |  |  |  |  |  |  |  |

Reference: PMC5540273 (PLoS ONE, 2017)
